PLK1 inh – inhibitors of human PLK1 kinase | recombinant PLK1 kinase, TR-FRET peptide phosphorylation | inhibition, % at 10 µM | 0.53% of 97,000 active | AID 619;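 active means inhibition of 50% or more in the single-concentration screen; inactive means inhibition below 50%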
Target sequence (P53350 whole entry, looked up): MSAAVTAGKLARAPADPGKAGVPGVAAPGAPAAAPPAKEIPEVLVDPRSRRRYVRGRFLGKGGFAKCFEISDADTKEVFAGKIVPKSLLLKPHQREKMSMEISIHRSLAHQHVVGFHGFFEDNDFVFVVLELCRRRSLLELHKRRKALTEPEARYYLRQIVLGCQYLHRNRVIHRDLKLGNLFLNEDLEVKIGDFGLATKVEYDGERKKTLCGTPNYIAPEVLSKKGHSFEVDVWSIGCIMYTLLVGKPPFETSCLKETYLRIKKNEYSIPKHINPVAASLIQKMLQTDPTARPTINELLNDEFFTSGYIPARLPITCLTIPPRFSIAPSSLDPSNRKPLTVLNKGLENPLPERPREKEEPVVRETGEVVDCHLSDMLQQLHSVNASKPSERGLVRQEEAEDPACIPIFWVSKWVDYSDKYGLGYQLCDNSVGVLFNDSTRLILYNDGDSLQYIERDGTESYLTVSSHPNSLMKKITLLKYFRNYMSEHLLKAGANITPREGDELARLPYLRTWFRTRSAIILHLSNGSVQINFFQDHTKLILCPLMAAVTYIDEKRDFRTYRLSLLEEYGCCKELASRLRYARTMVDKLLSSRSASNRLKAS
PTK2B oligo ant – antagonists of human Pyk2 oligomerization. AID 1347419. Q293 cells, Pyk2 FERM NanoBiT luminescence; stronger effect = lower value. 0.83% of 99,000 active. Q14289. z-score (the deposit names both 25 µM and 10 µM);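 active means Z-score of -3 or lower, scaled per plate to the spread of control and sample wells; inactive means z-score above -3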;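 further: negative z-score means lost luminescence so less FERM oligomerization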
PTPN22 act – LYP (human) phosphatase activation; recombinant LYP, DiFMUP fluorescence; 0 = plate median, 100 = signal doubled; activation, % at 2 µM; 0.11% of 96,000 active;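 active means activation at 2 µM above a set limit, the mean plus 5 SD, cut at about 37% in these data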
PLK1 PBD inh – Plk1 (human) PBD binding inhibition; inhibition, %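 (tested at about 20 µM)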; AID 693; 0.13% of 97,000 active; Plk1 PBD phosphopeptide binding, fluorescence polarization; in the data active means inhibition above about 34%, passing the limit was not always enough
LYP inh 2 – inhibitors of human LYP (PTPN22) phosphatase; Q9Y2R2; recombinant LYP catalytic domain, DiFMUP fluorescence; inhibition, % at 2 µM; 0.21% of 96,000 active;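 active means inhibition at 2 µM at or above a set limit, the screen mean plus 3 SD, cut at about 24% in these data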
Of the large screens only hits and unclear results are named; the others gave an inactive call. Hits are enriched below; roughly 1.7% of the tested compounds scored in any of these assays.

COc1cccc(NC(=O)Nc2ccc3c(c2)N(C)C(=O)CS3)c1	PTK2B oligo ant -3.99
O=C(NCCN1CCN(c2ccccc2)CC1)C1CCN(S(=O)(=O)N2CCOCC2)CC1	PLK1 inh 56.0
COc1ccc(CCn2c(N)c(C(=O)NCc3ccco3)c3nc4ccccc4nc32)cc1OC	none
CCCOc1cc(N(CC)CC)ccc1/C=C(/C#N)c1nc2ccc(C)cc2[nH]1	none
CCN1CCN(C(c2cccs2)C(C)NS(=O)(=O)c2ccc(Br)cc2)CC1 (stereo not given)	none
NC(=O)C1CCCN(S(=O)(=O)c2ccc(Br)cc2)C1 (stereo not given)	none
CC(C)C(C(=O)O)N1C(=O)/C(=C/C=C/c2ccco2)SC1=S (stereo not given)	LYP inh 2 29
Cc1ccc(C2NNC(=O)C2NC(=O)c2ccccc2)cc1 (stereo not given)	none
N#Cc1nc(-c2cccs2)oc1N1CCN(c2ccccc2)CC1	none
CCN(CC)c1ccc(/C=C(/C#N)c2nc3ccc(C)cc3[nH]2)c(OC(C)C)c1	PTK2B oligo ant -3.06
O=C(NCc1cc(C(F)(F)F)cc(C(F)(F)F)c1)C1CC(c2cccc([N+](=O)[O-])c2)=NO1 (stereo not given)	none (no result: PTK2B oligo ant)
Cc1cc(S(=O)(=O)N2CCN(c3ccccc3C)CC2)ccc1F	PTK2B oligo ant -3.6
COCCn1nnnc1C(c1ccccc1)N1CCN(c2ccccc2)CC1 (stereo not given)	none
O=S(=O)(c1ccc2c(c1)OCCO2)N1CCC(c2nc3ccc(Cl)cc3[nH]2)CC1	PTK2B oligo ant -3.37
COC(=O)CN1C(=O)C(O)(CC(=O)c2ccc(C)o2)c2ccccc21 (stereo not given)	none
CCN(Cc1ccccc1)C(=O)CCc1nc(-c2ccc(C)cc2)no1	none
COc1cccc(-c2csc3nc[nH]c(=O)c23)c1	PLK1 inh 60.9
Cc1cccc(C)c1-n1nnnc1S(=O)(=O)Cc1ccccc1Cl	none
COCc1nnc(NC(=O)c2ccc(S(=O)(=O)N(C)C3CCCCC3)cc2)o1	none
COc1ccc(NC(=O)c2oc3ccccc3c2NC(=O)c2ccco2)cc1	PTK2B oligo ant -3
CCOC(=O)c1c2ccc(OCC(=O)N/N=C/c3ccc(C)cc3)cc2n2ccccc12	LYP inh 2 24.2
Brc1ccc2[nH]ncc2c1	PLK1 inh 50.7
O=C(Nc1cccc(S(=O)(=O)C(F)F)c1)c1ccc(Cl)c(S(=O)(=O)N2CCOCC2)c1	PTK2B oligo ant -3.01 (no result: PLK1 inh, PTPN22 act, PLK1 PBD inh, LYP inh 2)
CCC(C)NC(=O)CS(=O)Cc1nc(-c2ccccc2C)oc1C (stereo not given)	none (no result: PTK2B oligo ant)
COC(=O)c1cc2sccc2n1CC(=O)Nc1ccc(OC)c(OC)c1OC	none
Cc1ccc(C(=O)n2cnnc2N)cc1	none
Cc1cccc(N2CCN(C(=O)C3CCN(S(=O)(=O)c4cccnc4)CC3)CC2)c1C	none (no result: PTK2B oligo ant)
CCOC(=O)c1ccc(-c2c(C(=O)OCC)oc3cc(O)c(CC)cc3c2=O)o1	PTK2B oligo ant -3.66
CCOC(=O)c1cnc(C(C)(C)C)[nH]c1=O	none
COc1ccc(OC)c(NC(=O)C2CCCN2C(=O)C2CCC(C)CC2)c1 (stereo not given)	none (no result: PTK2B oligo ant)
O=C(Nc1ccc(O)cc1)c1ccc(C(=O)c2ccccc2)o1	PTK2B oligo ant -3.25
CC(Sc1nc(N(C)C)nc(N2CCOCC2)n1)C(=O)Nc1ccccc1 (stereo not given)	none
COCCN1C=C(C(=O)OC)C(c2cc(Br)c(OC)c(OC)c2)C(C(=O)OC)=C1	PTK2B oligo ant -3.4
N#CC1=C(N)Oc2ccc3ccc(O)cc3c2C1c1cccnc1 (stereo not given)	PTK2B oligo ant -3.2
COC(=O)c1ccc2c(=O)n(CCCCCC(=O)O)c(=S)[nH]c2c1	none (no result: PLK1 inh, PTPN22 act, PLK1 PBD inh, LYP inh 2)
CCS(=O)(=O)Nc1ccc(C2=NN(C(=O)c3ccco3)C(c3ccc(C)cc3)C2)cc1 (stereo not given)	PTK2B oligo ant -3
Cc1ccc(C(=O)CC2(O)C(=O)N(C)c3ccccc32)o1 (stereo not given)	PLK1 inh 63.4 (no result: PTK2B oligo ant, PTPN22 act, LYP inh 2)
Cc1ccc(NC(=O)c2cc3ccccc3o2)cc1S(=O)(=O)N(C)C	PTK2B oligo ant -3.18
CN1CCc2nc(SCC(=O)Nc3cccc(F)c3)c(C#N)c(-c3cccs3)c2C1	PTK2B oligo ant -3.12
CN(C)c1ccc(-c2nn3c(C4CCCCC4)nnc3s2)cc1	PTK2B oligo ant -3.64
COc1ccc(CN(C(=O)CSc2nnc(-c3c[nH]c4ccccc34)o2)c2ccc(F)cc2)cc1OC	PTK2B oligo ant -4.2
O=C(Nc1nc2c(Cl)ccc(Cl)c2s1)c1ccco1	none (no result: PTK2B oligo ant)
CCOC(=O)N1CCC(Nc2c(OCC)c(=O)c2=O)CC1	PLK1 inh 69.3 (no result: PTK2B oligo ant, PTPN22 act, LYP inh 2)
c1ccc(CCn2nnnc2C(c2cccnc2)N2CCN(c3nc4ccccc4s3)CC2)cc1 (stereo not given)	PTK2B oligo ant -3.05
CCOc1cc(N(CC)CC)ccc1/C=C(/C#N)c1nc2ccccc2[nH]1	PTK2B oligo ant -3.12
O=C(Nc1ccccc1N1CCOCC1)c1ccc2ccccc2n1	PTK2B oligo ant -3.65
Cc1[nH]nc2c1C1(CCC(c3ccccc3)CC1)C(C#N)=C(N)O2 (stereo not given)	PLK1 inh 60
COC(=O)c1sc(N)nc1C(C)(C)C	none
COc1ccc(CN(C(=O)CSc2nnc(-c3ccc(F)cc3)o2)c2ccc(F)cc2)cc1	none (no result: PLK1 inh, PTPN22 act, PLK1 PBD inh, LYP inh 2)
Oc1ccc(/C=N/n2c3ccccc3c3ccccc32)cc1	none
O=C(OCn1nnc2ccccc2c1=O)c1cn(-c2ccccc2)nc1-c1cccnc1	PTK2B oligo ant -4.07
OCCNc1ncnc2c1c(-c1ccccc1)c(-c1ccccc1)n2Cc1ccco1	PTK2B oligo ant -3.29
CCN(CC)c1nc(N)c2c(N)n(-c3ccccc3C)c(=S)c(C#N)c2c1C#N	PTK2B oligo ant -3.7
Nc1nc(SCC(=O)C23CC4CC(CC(C4)C2)C3)n[nH]1	none
COc1ccc(-n2c3c(cc(C(=O)Nc4ccc5c(c4)C(=O)NC5=O)c2=O)C(=O)CCC3)cc1	none (no result: PTK2B oligo ant)
Cc1cc(C)c2c(=O)[nH]c(SCC(=O)Nc3ccccc3)nc2n1	PLK1 inh 52.3
O=C(Cc1ccccc1)NC(Nc1cccc2ccccc12)C(Cl)(Cl)Cl (stereo not given)	none
CCOc1ccc(NC(=O)C2CCN(C(=O)NCc3ccccc3)CC2)cc1	none
COc1ccc(C(c2nnnn2Cc2ccccc2)N2CCN(c3ccccc3)CC2)cc1 (stereo not given)	PTK2B oligo ant -3.82 (no result: PLK1 inh, PTPN22 act, PLK1 PBD inh, LYP inh 2)
c1ccc(CCn2nnnc2C(c2cccnc2)N2CCN(c3ccccc3)CC2)cc1 (stereo not given)	none
Cc1ccc(-c2nc3ccc(C(=O)O)cc3nc2-c2ccc(C)cc2)cc1	PTK2B oligo ant -3.28
N#Cc1c2n(c3c(=O)n(Cc4ccc(Cl)cc4)cnc13)CCCCC2	PTK2B oligo ant -3.23
COC(=O)C1C2C=CC3(CN(Cc4ccco4)C(=O)C13)O2 (stereo not given)	none
CCCCc1cc(O)c(CCCC)c(O)c1	PTK2B oligo ant -3.67
C/C(O)=c1/ccc2cccc3nc(C)nc1c23	none
CCOC(=O)C1=C(C)NC(C)=C(C(=O)OCC)C1C(=O)OCC(=O)NC(C)C	none
